In PubChem BioAssay AID1745847 (National Center for Advancing Translational Sciences (NCATS), 2022):
The campaign covered roughly 2,100 compounds. About 670 (32%) were called active. Roughly 50% stayed inconclusive and do not appear here. Calls follow the shape of the dose curve; as a rule, active = well fitted inhibition curve with a large enough effect; inconclusive = small, poorly fitted or top-dose-only effect; inactive = no such curve, though single readings can be large or run the other way. The list shows a part of the results.

test: CMV-Luciferase Counterscreen for Inhibitors of ATXN expression; settings: HEK-293 CMV-luciferase reporter, luminescence, 24 h; series mostly up to 57.5 µM; activity change, negative = inhibition: at the top concentration; also: nearly all actives have a fitted effect of over 55% in size
% is scaled to controls: 0 for no effect and ±100 for the full control effect; potency is read from the fitted curve at half-maximal effect.

Structure (SMILES) | activity change, negative = inhibition | Potency
N=c1n(CCCOc2ccccc2Cl)c2ccccc2n1CC(N)=O | 2.57% (inactive) | –
C=CCc1cccc(/C=N/NC(=O)CCC(=O)Nc2ccc(C)cc2)c1O | – | 8.91 µM (active)
Cc1cc(C(=O)N/N=C/c2cc(Br)cc(Br)c2OC(=O)c2cccc(F)c2)n[nH]1 | – | 4.47 µM (active)
Cc1cc(NC(c2cccnc2)c2ccc3cccnc3c2O)no1 (stereo not given) | – | 3.98 µM (active)
Cc1ccc(OCCCC(=O)NNC(=O)c2ccccn2)cc1 | – | 11.2 µM (active)
Cc1ccc(/C=C2/SC(=S)N(CCCC(=O)Nc3cc([N+](=O)[O-])ccc3O)C2=O)cc1 | – | 28.2 µM (active)
CC1CC(C)C[N+](=C2C=C(N3CCCC3)CC(C)(C)C2)C1 (stereo not given) | – | 0.794 µM (active)
O=C(Nc1nc(-c2ccccc2)cs1)c1ccccc1NS(=O)(=O)c1ccc(F)cc1 | – | 1 µM (active)
Cc1ccc(SC2=C(Sc3ccc(C)cc3)C(=O)c3ccccc3C2=O)cc1 | 68.6% (inactive) | –
Cc1ccccc1C(=O)N/N=C/c1ccc([N+](=O)[O-])s1 | – | 11.2 µM (active)
CC1=CC(C)(C)Nc2ccc(OC(=O)CN3C(=O)c4cccc5cccc(c45)C3=O)cc21 | – | 15.8 µM (active)
Cc1ccc(/C=N/Nc2ccnc3cc(Cl)ccc23)c(C)c1 | – | 14.1 µM (active)
CN(C)CCCN(C(=O)c1ccc(S(=O)(=O)N(C)Cc2ccccc2)cc1)c1nc2c(F)cccc2s1 | -26.4% (inactive) | –
CN(C)S(=O)(=O)c1cccc(N2C(=O)CC3(CCCCC3)CC2=O)c1 | -19.6% [at 11.4 µM] (inactive) | –
CC[n+]1ccccc1/C=C1\Sc2ccc(C)cc2N1C | – | 6.31 µM (active)
COc1ccc(NC(C)C(=O)N/N=C/c2c(O)ccc3ccccc23)cc1 (stereo not given) | – | 6.31 µM (active)
OCCN(Cc1ccccc1)CC(O)COc1ccc(-c2ccccc2)cc1 (stereo not given) | -22.7% (inactive) | –
CC(C)(C)c1ccc(OCCn2nc(C(=O)O)c3ccccc3c2=O)cc1 | -11.4% (inactive) | –
COc1ccccc1C(=O)Nc1nc(-c2ccc(S(=O)(=O)N3CCOCC3)cc2)cs1 | – | 1.58 µM (active)
COc1ccc(Cc2nnc(N/N=C/c3ccccc3O)[nH]c2=O)cc1OC | – | 1.41 µM (active)
Nc1c(C(=O)NCc2ccccc2)c2nc3ccccc3nc2n1-c1ccc2c(c1)OCO2 | 26.3% [at 11.4 µM] (inactive) | –
CC1(C)c2[nH]c3ccccc3c2C[C@H]2C(=O)N(Cc3cccc(F)c3)C(=O)N21 | – | 20 µM (active)
CCc1ccc(NC(=O)C2CCN(S(=O)(=O)c3ccc4c(c3)CC(C)N4C(C)=O)CC2)cc1 (stereo not given) | – | 3.16 µM (active)
COC(=O)c1ccc(C(=O)Nc2cc(Cl)ccc2Cl)cc1NC(=O)c1ccc(N(C)C)cc1 | -1.02% [at 11.4 µM] (inactive) | –
COc1cccc(CNc2nc3cc(-c4ccc(C(=O)N5CCN(C)CC5)cc4)sc3c(=O)n2C)c1 | – | 12.6 µM (active)
